Rows were chosen to be rich in hits. Some 13% of all compounds tested hit in one or more screens of this group.
Lamin A splicing = qHTS Assay for Modulators of Lamin A Splicing; HeLa LMNA splicing GFP/RFP minigene ratio, 48 h; Potency, µM (titrated, usually from 46.1 µM), without a hit: at the highest dose ratio change, negative = inhibition, actives largely listed as inhibitors; 200,000 tested, 0.01% active; active means well fitted inhibition curve with a large enough effect in the signal ratio, with a control signal flat, not every such curve was filed as active; inconclusive means small, poorly fitted or top-dose-only effect, or effect the other way, or a change in a side signal; the % refers to the signal ratio; further: potency means the concentration at half of the fitted maximal effect; on the % scale 0 is the no-effect control and ±100 the full control effect
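S3 HeLa cells stably expressing lamin A-EGFP splicing minigene plus DsRed2, 600 cells/well, 48 h compound exposure at 37C. Laser-scanning cytometry; analysed as GFP (500-530 nm)/RFP (575-640 nm) total intensity ratio; 0.5% DMSO vehicle.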
ALDH1A1 inh = qHTS Assay for Inhibitors of Aldehyde Dehydrogenase 1 (ALDH1A1) | 220,000 tested, 7.3% active | Potency, µM (titrated, usually from 75.3 µM), without a hit: at the highest dose activity, negative = inhibition, most hits filed as inhibitors | Aldehyde dehydrogenase 1A1 (Homo sapiens), P00352 | Purified ALDH1A1, NADH fluorescence, propionaldehyde substrate; active means well fitted inhibition curve with a large enough effect, not every such curve was filed as active; inconclusive means small, poorly fitted or top-dose-only effect, or another doubt; inactive means no such curve, though single readings can be large or run the other way;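 further: potency means the concentration at half of the fitted maximal effect; plate controls were no enzyme wells and a reference inhibitor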
miR-21 reporter = qHTS Assay for Modulators of miRNAs and/orActivators of miR-21; HeLa miR-21 FLuc reporter, luciferase, 48 h; Potency, µM (highest dose often 38.3 µM), without a hit: top-dose activity change, positive = activation, most hits filed as activators; 340,000 tested, under 10 active; AID 2288, 2010;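 further: % of control where 0% means no effect; miR-21 action dims this reporter so a rising signal means less miR-21 action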
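Using DMEM plus 10% FBS, HeLa miR-21-FLuc cells are incubated with test compounds (final up to about 40uM) for 48 hours; firefly luciferase signal is then imaged following reagent-mediated lysis.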
KDM4E inh = qHTS Assay for Inhibitors of Human Jumonji Domain Containing 2E (JMJD2E); JMJD2E catalytic domain, FDH-coupled NADH fluorescence (FDH is formaldehyde dehydrogenase); Potency, µM (titrated, usually from 57.1 µM), inactives show top-dose activity change, negative = inhibition, most hits filed as inhibitors; 230,000 tested, 1.6% active; active means well fitted inhibition curve with a large enough effect, not every such curve was filed as active; inconclusive means small, poorly fitted or top-dose-only effect, or another doubt; inactive means no such curve, though single readings can be large or run the other way;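 further: potency means the concentration at half of the fitted maximal effect; 0% = wells with enzyme and -100% = buffer wells without enzyme; nearly all actives have a fitted effect of over 50% in size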
Target sequence (B2RXH2 1-337 limits assumed): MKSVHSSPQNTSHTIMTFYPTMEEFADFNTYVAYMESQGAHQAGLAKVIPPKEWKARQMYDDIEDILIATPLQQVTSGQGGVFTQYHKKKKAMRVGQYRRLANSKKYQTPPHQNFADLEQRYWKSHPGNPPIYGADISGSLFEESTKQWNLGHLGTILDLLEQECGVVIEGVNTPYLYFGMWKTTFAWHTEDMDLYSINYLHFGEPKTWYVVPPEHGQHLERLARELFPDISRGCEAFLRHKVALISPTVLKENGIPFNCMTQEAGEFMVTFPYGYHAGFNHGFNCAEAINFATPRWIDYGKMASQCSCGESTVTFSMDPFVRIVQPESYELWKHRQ
Sfp PPTase inh = qHTS Assay for Inhibitors of Bacillus subtilis Sfp phosphopantetheinyl transferase (PPTase); 4'-phosphopantetheinyl transferase ffp (Bacillus subtilis), Q9F4F7; Biochemical Sfp PPTase activity, qHTS; Potency, µM, inactives show largest response in the series, negative = inhibition, actives largely listed as inhibitors; 310,000 tested, 3.5% active; AID 1490, 2009;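 further: the enzyme is Sfp with the accession as filed and its product quenches rhodamine fluorescence; potency means the concentration at half of the fitted maximal effect; 0% = enzyme reaction without inhibitor and -100% = no enzyme wells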
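Fluorescence-quenching assay with 15 nM Sfp, 5 uM rhodamine-CoA and 12.5 uM BHQ-2-labelled ybbR peptide in pH 7.6 Hepes/MgCl2 buffer. Enzyme was pre-incubated with compound for 15 min at room temperature. Rate was taken from the 30-min fluorescence change (525/598 nm).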
G9a inh = qHTS Assay for Inhibitors of Histone Lysine Methyltransferase G9a. Potency, µM (doses to about 102 µM), inactives show at the highest dose activity, negative = inhibition, hits mostly inhibitors. AID 504332, 2011. G9a H3K9 monomethylation, AlphaScreen, 2 h. 350,000 tested, 8.8% active. Histone-lysine N-methyltransferase EHMT2 (Homo sapiens), Q96KQ7; further: potency means the concentration at half of the fitted maximal effect; on the % scale 0 is the no-effect control and ±100 the full control effect; nearly all actives have a fitted effect of over 75% in size
Target sequence (Q96KQ7 913-1193 limits assumed): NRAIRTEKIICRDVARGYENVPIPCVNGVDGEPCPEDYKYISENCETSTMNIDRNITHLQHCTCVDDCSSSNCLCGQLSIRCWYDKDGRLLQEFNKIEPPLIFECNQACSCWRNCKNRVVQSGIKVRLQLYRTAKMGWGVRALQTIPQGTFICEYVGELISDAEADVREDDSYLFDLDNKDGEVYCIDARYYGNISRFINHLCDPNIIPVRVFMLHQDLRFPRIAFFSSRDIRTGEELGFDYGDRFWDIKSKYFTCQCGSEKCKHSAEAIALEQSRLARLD
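Step 1: enzyme (final 20 nM) with compound, 15 min RT. Step 2: substrate peptide 500 nM and SAM 20 uM, 2 h RT. Step 3: anti-H3K9me1 antibody and AlphaScreen beads, 10 min, then plate read.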
Active calls of the source: *; ? = inconclusive; / = no result given; ! = a repeat was not active; [ ] = remark or other dose. Unless noted, the call rests on the fitted dose curve; in most records, active means well fitted curve in the direction sought with a large enough effect; inconclusive means small, poorly fitted or top-dose-only effect, or another doubt; inactive means no such curve, though single readings can be large; an effect the other way counts as inactive or inconclusive.

SMILES	Lamin A splicing	ALDH1A1 inh	miR-21 reporter	KDM4E inh	Sfp PPTase inh	G9a inh
CCc1ccc(NC(=O)c2cc(C(C)C)on2)cc1	-0.2%	?	-25.7%	1.4%	5.7%	32.2%[12.7 µM]
Cc1cc(C)nc(N/N=C/c2ccc(Cl)cc2)n1	/	/	-15.2%	-10.3%	?	44.7µM*
O=[N+]([O-])c1ccc(S(=O)(=O)c2ccccc2)nc1	/	/	?	/	50.1µM*	39.8µM*
COc1cccc(CNC(=O)CN(C)S(=O)(=O)c2cccc3cccnc23)c1	/	/	1.9%	2.7%	16.1%	-7.0%
Clc1ccc(Cl)c(-c2nc(-c3ccncc3)no2)c1	/	/	-5.3%	/	6.7%	26.8%
O=C(CCCc1c[nH]c2ccccc12)N[C@@H](Cc1c[nH]c2ccccc12)C(=O)O	/	/	-2.1%	/	8.9%	?
Cc1ccc(C)c(O)c1	/	7.3%	/	/	/	/
O=C(CCN1C(=O)/C(=C/c2ccccc2)SC1=S)N1CCCCCC1	/	/	0.3%	/	2.6%	2.4%
Cc1nc2ccc(S(=O)(=O)N(CC(=O)Nc3cccc(C)c3C)Cc3ccccc3)cc2s1	18.4%[46 µM]	/	-1.2%	/	/	-1.9%[59 µM]
O=C(Nc1ccc([N+](=O)[O-])cc1Cl)c1cc(Cl)ccc1O	?	?	/	-1.5%	0.3%	7.94µM*!
COc1ccc(-c2nn(CCC#N)cc2/C=N/O)cc1	-6.9%[46 µM]	-2.1%	-1.6%	1.9%	20.7%	1.2%
CCOc1cc(/C=N/Nc2cc(C)nc(-n3nc(C)cc3C)n2)ccc1O	/	/	?	?	1.4%	44.7µM*
CCOC(=O)O[C@@H](C)OC(=O)[C@@H]1N2C(=O)[C@@H](NC(=O)[C@@H](N)c3ccccc3)[C@H]2SC1(C)C	?	9.8%[20.9 µM]	/	-2.0%[25.5 µM]	11.5%	27.5%[21.5 µM]
Cc1cc(C)n2nc(C(=O)OCC(=O)N3C(C)CCCC3C)nc2n1 (stereo not drawn)	/	/	/	/	/	6.4%[2.33 µM]
O=C(NNc1ccnc2cc(Cl)ccc12)C1CCCCC1	-8.5%[9.22 µM]	5.3%	16.6%	-8.8%	6.7%	6.4%
CCC(C)Sc1oc(-c2ccco2)nc1S(=O)(=O)c1ccc(C)cc1 (stereo not drawn)	/	/	9.1%	/	/	54.0%[59 µM]
O=C(O)c1ccc(N/N=C/C=C/c2ccccc2)cc1	/	/	-57.6%	-25.8%	3.8%	70.8µM*
Cc1cccc(N2CCN(C(=O)CN3C(=O)COc4ccc(S(=O)(=O)N5CCC(C)CC5)cc43)CC2C)c1 (stereo not drawn)	/	/	8.0%	/	/	7.8%[59 µM]
O=C1c2ccccc2C(=O)N1CCCCSc1nnnn1-c1ccccc1	?	0.178µM*	-3.2%	-17.0%	-8.5%	22.3%[59 µM]
Cc1c(/C=N/Nc2ccc(F)cc2)c(O)n(C)c(=O)c1C#N	?	3.55µM*	-6.0%	?	-15.4%	1.26µM*
OCC[C@@H]1C[C@H](O)[C@@H](O)[C@@]2(CCc3ccccc3O2)O1	/	/	-0.1%	/	8.5%	79.4µM*
CCSc1nnc(NC(=O)C(C)(C(F)(F)F)C(F)(F)F)s1	-15.7%	2.2%	25.1%	-8.5%	-4.7%	?
CCn1c(-c2ccccc2)c(C(=O)CCl)c2ccccc21	/	6.31µM*	?	-24.4%	-1.8%	?
CS(=O)(=O)c1ccc2nc(NC(=O)C3CC(=O)N(c4ccc(F)cc4)C3)sc2c1 (stereo not drawn)	/	/	8.7%	/	-7.4%	?
Cc1ccc(NC(=O)NCCOCCn2c(=O)oc3ccccc32)cc1C	/	/	14.5%	/	/	-19.0%[59 µM]
SMILES	Lamin A splicing	ALDH1A1 inh	miR-21 reporter	KDM4E inh	Sfp PPTase inh	G9a inh
CCN1C(=O)/C(=C/C=C2/CCCN2C)OC1=S	/	2.82µM*	-33.9%	11.2µM*	-3.5%	-33.2%
CN1CCc2cccc3c2[C@H]1Cc1ccc(O)c(O)c1-3	?	?	?	?	39.8µM*	1.41µM*
CCOc1cc(C)c(C(C)C)cc1S(=O)(=O)NCc1ccccn1	13.4%	14.1µM*	-6.0%	7.6%	-1.8%	9.2%[59 µM]
COc1ccc(-n2nc(C(=O)Nc3nc4ccc(OC)cc4s3)c3ccccc3c2=O)c(OC)c1	-6.4%	20µM*	-5.7%	8.3%	10.2%	22.1%[59 µM]
COC(=O)C(NC(C)=O)(Nc1ccc(Br)cn1)C(F)(F)F (stereo not drawn)	-7.4%	7.08µM*	-0.4%	4.3%	12.0%	-0.8%[59 µM]
CCOc1ccc(NC(=O)CSc2nnc(Cc3cccn3C)n2-c2ccc(OC)cc2)cc1	-7.4%	3.98µM*	4.5%	-1.3%	0.3%	0.1%[12.7 µM]
COc1ccc(N2CCN(C(=O)CSc3nnc4c(C)cc5cc(C)ccc5n34)CC2)cc1	-6.4%	?	-7.1%	6.3%	3.8%	44.7µM*
CCOC(=O)N1CCc2c(sc3c2c(=O)n(-c2ccc(CC)cc2)c(=O)n3CC(=O)Nc2ccc(C)cc2)C1	/	/	0.8%	/	/	-16.0%[59 µM]
Cc1ccc2c(=O)cc(C(=O)Nc3sc4c(c3C(=O)NCC3CCCO3)CCCC4)oc2c1C (stereo not drawn)	/	/	-0.6%	/	/	-5.5%[59 µM]
Cc1ccc(OCCOCCn2ccnc2)c(Br)c1	-13.1%	-9.9%	-29.6%	-14.2%	79.4µM*	7.94µM*
Cc1ccccc1NC1=C/C(=N\S(=O)(=O)c2ccc(C(=O)O)cc2)c2ccccc2C1=O	/	/	-14.7%	/	-27.8%	31.6µM*
O=C(O)c1ccccc1-c1ccccc1C(=O)Nc1cccc(Br)c1	/	8.4%	-1.7%	-13.6%	22.6%	44.7µM*
COc1ccc(OC)c(S(=O)(=O)Nc2cc3c(C(C)=O)c(C)oc3c3ccccc23)c1	/	/	-16.5%	/	/	?
Cc1ccc(N(C)C(CNS(=O)(=O)c2ccccc2)c2ccccc2)cc1 (stereo not drawn)	/	/	19.1%	/	/	?
CCCCn1cnc2c(oc3nc4c(cc32)CCCC4)c1=O	/	1.26µM*	-23.8%	?	3.3%	/
N#CCCCCN1CCCC1	/	6.0%	4.3%	-2.0%	17.6%	-3.4%
CCOC(=O)N1CCN(C(=O)CNC(=O)c2nn(-c3ccc(OC)cc3OC)c(=O)c3ccccc23)CC1	/	/	-8.9%	/	31.1%	44.7µM*
Cn1cccc1/C=C1\SC(=S)N(NC(=O)c2ccccc2O)C1=O	/	/	5.8%	-7.6%	?	5.01µM*
COCCNCC(=O)Nc1ccccc1Sc1ccccc1	-1.8%	?	-7.0%	6.4%	56.2µM*	10µM*
O=C(NCc1ccco1)c1cc2c(s1)CSC2	-15.1%	?	-3.2%	?	-78.0%	?
NCCCC[C@H]1NC(=O)[C@H](CCC(=O)O)NC(=O)c2cc([N+](=O)[O-])cc(I)c2OCC[C@@H](C(N)=O)NC1=O	0.8%	?	-4.6%	-0.1%	5.3%	25.1µM*
